# Results: PubChem BioAssay (NCATS)
# Results filed as inconclusive are left out. Entries that show only a call come without a potency. Calls of active or inactive are those of the source. Calls come from the whole dose curve; as a rule, active = well fitted cell-killing curve with a large enough effect; inconclusive = small, poorly fitted or top-dose-only effect, or effect the other way; inactive = no such curve, though single readings can be large or run the other way.
# Test: Quantitative High-Throughput drug screen in 47 multiple myeloma cell lines against the NCATS MIPE library collection: RPMI8226_ATCC cell viability assay (AID 1919871); note: nearly all actives have a fitted effect of over 30% in size
# Details: RPMI8226 myeloma viability, CellTiter-Glo ATP luminescence, 48 h; series mostly up to 45.8 µM
# Source text: PI: Beverly A. Mock Ph.D.
# Laboratory of Cancer Biology and Genetics,
# Center for Cancer Research, National Cancer Institute,
# National Institute of Health, Bethesda, Maryland
# Drug resistance and disease progression are common in multiple myeloma (MM) patients, underscoring the need for new therapeutic combinations. […] We hypothesized that effective combinations would reduce MYC expression and enhance p16 activity. […] These preclinical data identify potentially useful drug combinations for evaluation in drug-resistant MM and reveal potential mechanisms of combined drug sensitivity.
# Described herein is the primary MIPE qHTS used to cherrypick compounds. Validated compounds were then further tested for potential synergistic activiy.
# [1] Peat TJ, Gaikwad SM, Dubois W, Gyabaah-Kessie N, Zhang S, Gorjifard S, Phyo Z, Andres M, Hughitt VK, Simpson RM, Miller MA, Girvin AT, Taylor A, Williams D, D'Antonio N, Zhang Y, Rajagopalan A, Flietner E, Wilson K, Zhang X, Shinn P, Klumpp-Thomas C, McKnight C, Itkin Z, Chen L, Kazandijian D, Zhang J, Michalowski AM, Simmons JK, Keats J, Thomas CJ, Mock BA. Drug combinations identified by high-throughput screening promote cell cycle transition and upregulate Smad pathways in myeloma. Cancer Lett. 2023 Aug 1;568:216284. doi: 10.1016/j.canlet.2023.216284. Epub 2023 Jun 24. PMID: 37356470; PMCID: PMC10408729.
# SEQUENCE No. (e.g., 1, 2, 3, etc.); […] (e.g., Cells, Incubation, Reagent, etc.); VALUE and DESCRIPTION.
# 1; Cells; 5 uL; white, solid bottom 1536-well Greiner assay plate.
# 2; Compounds; 23 nL; Kalypsis pin tool (Wako USA) equipped with a 1536-well pin head to transfer to the assay plates.
# 3; Incubation; 48 hours; 37C incubation.
# 4; Reagent;5uL; CellTiter Glo (Promega).
# 5; Detector; 425V; Luminescence; Viewlux PerkinElmer.
# NOTES (numbers refer to Sequence numbers above)
# 1. The cell-based screening methods employed in this study were like those previously published. Briefly, the corresponding myeloma cell lines were screened in 1,536-well plates with 500 cells, 5-uL per well for inhibition of cell viability (assessed by measuring ATP levels with CellTiterGlo).
# 2. NCATS MIPE 4.0 library of approved and investigational drugs were added using the Kalypsis pin tool. Wells treated with DMSO only for 100% viability and media only for 0% viability were used as controls.
# 3. The assay plates were covered and incubated for 48 hours in a 37C, 5% CO2 incubator with controlled humidity.
# 4. After 48 hours, CellTilter-GloTM luminescent substrate mix (Promega) reagent was added to the assay plate and plates we incubated for 5 min at room temperature.
# 5. Signal was measured as median relative luminescence units on a ViewLux (PerkinElmer) multiplate reader.
# [1] Heske CM, Davis MI, Baumgart JT, Wilson K, Gormally MV, Chen L, Zhang X, Ceribelli M, Duveau DY, Guha R, Ferrer M, Arnaldez FI, Ji J, Tran HL, Zhang Y, Mendoza A, Helman LJ, Thomas CJ. Matrix Screen Identifies Synergistic Combination of PARP Inhibitors and Nicotinamide Phosphoribosyltransferase (NAMPT) Inhibitors in Ewing Sarcoma. Clin Cancer Res. 2017 Dec 1;23(23):7301-7311. doi: 10.1158/1078-0432.CCR-17-1121. Epub 2017 Sep 12. PMID: 28899971; PMCID: PMC6636827.
# Potency is the fitted concentration of half-maximal effect.
row,SMILES,Potency
1,O=C(CCc1ccc(O)cc1)c1c(O)cc(O)cc1O,4.69 µM (active)
2,CN(C)[C@@H](CCOc1cccc2ccccc12)c1ccccc1,16.6 µM (active)
3,CC(C)[N+]1(C)[C@@H]2CC[C@H]1CC(OC(=O)C(CO)c1ccccc1)C2 (stereo not given in full),inactive
4,c1ccc2[nH]c(-c3cscn3)nc2c1,inactive
5,O=C(O)c1cccc(-c2noc(-c3ccccc3F)n2)c1,inactive
6,C=C(c1ccc(C(=O)O)cc1)c1cc2c(cc1C)C(C)(C)CCC2(C)C,inactive
7,COc1ccccc1N1CCN(CCN(C(=O)C2CCCCC2)c2ccccn2)CC1,inactive
8,Nc1ncn([C@H]2C[C@H](O)[C@@H](CO)O2)c(=O)n1,inactive
9,CCOC(=O)C(C)Oc1cccc2c(=O)n(CC(=O)Nc3ccc4c(c3)OCCO4)ccc12 (stereo not given),inactive
10,CN(C)c1ccc2nc3ccc(=[N+](C)C)cc-3sc2c1,6.62 µM (active)
11,CC(C)C[C@H](NC(=O)[C@H](Cc1ccccc1)NC(=O)c1cnccn1)B(O)O,0.0187 µM (active)
12,Cc1ccc(NC(=O)c2ccc(CN3CCN(C)CC3)cc2)cc1Nc1nccc(-c2cccnc2)n1,inactive
13,CCCCN(CCCC)CCC(O)c1cc2c(Cl)cc(Cl)cc2c2cc(C(F)(F)F)ccc12 (stereo not given),inactive
14,COC(=O)N[C@H](C(=O)N[C@@H](Cc1ccccc1)[C@@H](O)CN(Cc1ccc(-c2ccccn2)cc1)NC(=O)[C@@H](NC(=O)OC)C(C)(C)C)C(C)(C)C,inactive
15,O=C(O)CCNC(=O)c1ccc(N=Nc2ccc(O)c(C(=O)O)c2)cc1,inactive
16,COc1ccc2cc([C@H](C)C(=O)O)ccc2c1,inactive
17,O=Nc1c(-c2c(O)[nH]c3cc(Br)ccc23)[nH]c2ccccc12,18.7 µM (active)
18,Nc1cc(C(Cl)=C(Cl)Cl)c(S(N)(=O)=O)cc1S(N)(=O)=O,inactive
19,CN1CCC(=C2c3ccccc3CCc3sccc32)CC1,16.6 µM (active)
20,C[C@]12CCC(=O)C=C1CC[C@@H]1[C@H]2[C@@H](O)C[C@@]2(C)[C@H]1CC[C@]2(O)C(=O)CO,0.418 µM (active)

row,SMILES,Potency
1,Nc1ccc(S(N)(=O)=O)cc1,inactive
2,CN(C)C(=O)COC(=O)Cc1ccc(OC(=O)c2ccc(N=C(N)N)cc2)cc1,inactive
3,Cc1cc(=O)c2c(O)c3c(O)cc(=O)c4c3c3c(cc(O)c1c23)C(C)(C)C=4O,1.48 µM (active)
4,COc1ccc(C2(C#N)CCC(C(=O)O)CC2)cc1OC1CCCC1 (stereo not given),inactive
5,O=P(O)(O)C(O)(Cn1ccnc1)P(=O)(O)O,inactive
6,Nc1ccn([C@@H]2O[C@H](CO)[C@@H](O)C2O)c(=O)n1 (stereo not given in full),inactive
7,CCOC(=O)C1=C[C@@H](OC(CC)CC)[C@H](NC(C)=O)[C@@H](N)C1,inactive
8,O=C1c2c(O)cc(O)cc2OC(c2ccc(O)c(O)c2)C1O (stereo not given),inactive
9,CCC1=C(C)CN(C(=O)NCCc2ccc(S(=O)(=O)NC(=O)NC3CCC(C)CC3)cc2)C1=O (stereo not given),inactive
10,Cn1c(NCCN(CCO)CCCc2ccc([N+](=O)[O-])cc2)cc(=O)n(C)c1=O,inactive
11,O=C(O)c1cccnc1Nc1cccc(C(F)(F)F)c1,inactive
12,C[C@@H](N)C1CCC(C(=O)Nc2ccncc2)CC1 (stereo not given in full),inactive
13,Cc1cc2cc3c(C)cc(=O)oc3c(C)c2o1,20.9 µM (active)
14,CC(C)[C@H](N)C(=O)OCCOCn1cnc2c(=O)[nH]c(N)nc21,inactive
15,CCCCc1ccc2nc(NC(=O)OC)[nH]c2c1,0.418 µM (active)
16,Cc1nc(-c2ccc(OCC(C)C)c(C#N)c2)sc1C(=O)O,inactive
17,CC(C)c1ccc2oc3nc(N)c(C(=O)O)cc3c(=O)c2c1,inactive
18,Cc1cc(=O)oc2cc(O)ccc12,inactive
19,CN(c1nccc(=O)[nH]1)C1CCN(c2nc3ccccc3n2Cc2ccc(F)cc2)CC1,inactive
20,NS(=O)(=O)c1cc(C(=O)O)c(NCc2ccco2)cc1Cl,inactive
